Data from PubChem BioAssay (EPA / NIEHS).
Activity calls are given as the source filed them. The calls were made as follows: active = hit-call score of the fitted dose curve at least 0.9, where 1 is the maximum; inactive = score below 0.9.

Tests used:
[1] = read-out: Vascular endothelial growth factor receptor 2 (Homo sapiens) (UniProt P35968); assay: BSK_4H_VEGFRII: BioMAP Diversity Plus: 4H Assay for Vascular endothelial growth factor receptor 2 (VEGFR2) Biomarker Activity (AID 2283031); details: primary human endothelial cells (HUVEC); actives raise or lower the signal
Procedure, shortened: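 Primary human umbilical vein endothelial cells (4H system), 24 h exposure; cell-surface VEGFR2 measured by ELISA. Bidirectional fitting versus DMSO; cytotoxicity checked in parallel by SRB total-protein staining.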

[2] = read-out: Human Leukocyte Antigen - DR isotype (HLADR), HLA-DRA (gene 3122); assay: BSK_BE3C_HLADR: BioMAP Diversity Plus: BE3C Assay for Human Leukocyte Antigen - DR isotype (HLADR) Biomarker Activity (AID 2283032); details: primary human bronchial epithelial cells; actives raise or lower the signal
Procedure, shortened: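 Signal came from an ELISA for HLA-DR in human bronchial epithelial primary cells harvested 24 h after treatment; gain- and loss-of-signal fitting used DMSO controls as reference.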

[3] = read-out: Vascular cell adhesion molecule 1 (VCAM1), VCAM1 (gene 7412); assay: BSK_4H_VCAM1: BioMAP Diversity Plus: 4H Assay for Vascular cell adhesion molecule 1 (VCAM1) Biomarker Activity (AID 2283033); details: primary human endothelial cells (HUVEC); actives raise or lower the signal;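 also: cell-surface VCAM-1 protein measured by ELISA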
Procedure, shortened: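 Endpoint derived from bidirectional fitting against DMSO controls of VCAM-1 ELISA signal in umbilical vein endothelial cells sampled at 24 h following treatment.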

[4] = read-out: Interferon-gamma inducible Protein 10 (IP10), CXCL10 (gene 3627); assay: BSK_BE3C_IP10: BioMAP Diversity Plus: BE3C Assay for Interferon-gamma inducible Protein 10 (IP10) Biomarker Activity (AID 2283034); details: primary human bronchial epithelial cells; actives raise or lower the signal
Procedure, shortened: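 Using primary human bronchial epithelial cultures, the assay captures IP-10 by ELISA one day (24 h) after exposure. Parallel SRB staining of total protein flags overt cytotoxicity. Fits run bidirectionally relative to DMSO.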

[5] = read-out: Monokine induced gamma interferon (MIG), CXCL9 (gene 4283); assay: BSK_BE3C_MIG: BioMAP Diversity Plus: BE3C Assay for Monokine induced gamma interferon (MIG) Biomarker Activity (AID 2283035); details: primary human bronchial epithelial cells; actives raise or lower the signal;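 also: MIG protein measured by ELISA in BE3C cultures after 24 h of dosing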
Procedure, shortened: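 ELISA read-out of MIG in human lung bronchial epithelial primary cultures, 24 h post-dosing. Bidirectional curve fit vs DMSO baseline.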

[6] = read-out: Plasminogen activator inhibitor-1 (PAI1), SERPINE1 (gene 5054); assay: BSK_BE3C_PAI1: BioMAP Diversity Plus: BE3C Assay for Plasminogen activator inhibitor-1 (PAI1) Biomarker Activity (AID 2283037); details: primary human bronchial epithelial cells; actives raise or lower the signal
Procedure, shortened: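 PAI-1 biomarker levels in treated human bronchial epithelial cells are determined by ELISA at 24 h. Both increases and decreases relative to DMSO are fitted.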

[7] = read-out: urokinase plasminogen activator (uPA), PLAU (gene 5328); assay: BSK_BE3C_uPA: BioMAP Diversity Plus: BE3C Assay for urokinase plasminogen activator (uPA) Biomarker Activity (AID 2283038); details: primary human bronchial epithelial cells; actives raise or lower the signal;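 also: uPA protein level quantified by ELISA in cell cultures; uPA read one day after compound addition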
Procedure, shortened: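 Primary human bronchial epithelial cells, uPA measured by ELISA 24 h after dosing. Bidirectional change relative to DMSO; cytotoxicity checked in parallel cultures by sulforhodamine B total-protein staining.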

[8] = read-out: Urokinase-type plasminogen activator receptor (uPAR), PLAUR (gene 5329); assay: BSK_BE3C_uPAR: BioMAP Diversity Plus: BE3C Assay for Urokinase-type plasminogen activator receptor (uPAR) Biomarker Activity (AID 2283039); details: primary human bronchial epithelial cells; actives raise or lower the signal;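 also: uPAR protein level measured by ELISA on the cells; cells exposed to compound for one day before measurement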
Procedure, shortened: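 A uPAR ELISA serves as the readout, taken 24 h after treating primary human bronchial epithelial cells. Responses in either direction are fitted against DMSO, which defines baseline activity.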

[9] = read-out: Interleukin-6 (IL6), IL6 (gene 3569); assay: BSK_CASM3C_IL6: BioMAP Diversity Plus: CASM3C Assay for Interleukin-6 (IL6) Biomarker Activity for (AID 2283040); details: primary human coronary artery smooth muscle cells; actives raise or lower the signal
[10] = read-out: Tissue plasminogen activator (tPA), PLAT (gene 5327); assay: BSK_BE3C_tPA: BioMAP Diversity Plus: BE3C Assay for Tissue plasminogen activator (tPA) Biomarker Activity (AID 2283041); details: primary human bronchial epithelial cells; actives raise or lower the signal;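 also: tPA level quantified by ELISA one day after compound addition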
Procedure, shortened: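 Bidirectional curve fitting relative to DMSO defined activity, with tPA detected by ELISA in chemically treated human bronchial epithelial primary cells at 24 hours.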

[11] = read-out: Interleukin-8 (IL8), CXCL8 (gene 3576); assay: BSK_CASM3C_IL8: BioMAP Diversity Plus: CASM3C Assay for Interleukin-8 (IL8) Biomarker Activity (AID 2283042); details: primary human coronary artery smooth muscle cells; actives raise or lower the signal;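 also: IL-8 protein level quantified by ELISA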
[12] = read-out: Human Leukocyte Antigen - DR isotype (HLADR), HLA-DRA (gene 3122); assay: BSK_CASM3C_HLADR: BioMAP Diversity Plus: CASM3C Assay for Human Leukocyte Antigen - DR isotype (HLADR) Biomarker Activity (AID 2283043); details: primary human coronary artery smooth muscle cells; actives raise or lower the signal;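 also: cell-surface HLA-DR protein level quantified by ELISA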
[13] = read-out: Macrophage colony-stimulating factor (MCSF), CSF1 (gene 1435); assay: BSK_CASM3C_MCSF: BioMAP Diversity Plus: CASM3C Assay for Macrophage colony-stimulating factor (MCSF) Biomarker Activity (AID 2283044); details: primary human coronary artery smooth muscle cells; actives raise or lower the signal;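 also: M-CSF protein amount quantified by ELISA after 24 h exposure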
[14] = read-out: Low-density lipoprotein receptor (LDLR), LDLR (gene 3949); assay: BSK_CASM3C_LDLR: BioMAP Diversity Plus: CASM3C Assay for Low-density lipoprotein receptor (LDLR) Biomarker Activity (AID 2283045); details: primary human coronary artery smooth muscle cells; actives raise or lower the signal;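 also: LDLR protein level on the cell surface quantified by ELISA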
[15] = read-out: Monocyte Chemoattractant Protein-1 (MCP1), CCL2 (gene 6347); assay: BSK_CASM3C_MCP1: BioMAP Diversity Plus: CASM3C Assay for Monocyte Chemoattractant Protein-1 (MCP1) Biomarker Activity (AID 2283046); details: primary human coronary artery smooth muscle cells; actives raise or lower the signal;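 also: MCP-1 level quantified by ELISA 24 h after dosing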
[16] = BSK_CASM3C_Proliferation: Cell Proliferation Assessment in the BioMAP Diversity Plus: CASM3C Assay (AID 2283047); details: primary human coronary artery smooth muscle cells;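 also: sulforhodamine B total protein stain as relative cell number at 560 nm; sub-confluent cells exposed 48 h before staining; fitted both ways against DMSO so gain or loss of cell number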
[17] = read-out: Monokine induced gamma interferon (MIG), CXCL9 (gene 4283); assay: BSK_CASM3C_MIG: BioMAP Diversity Plus: CASM3C Assay for Monokine induced gamma interferon (MIG) Biomarker Activity (AID 2283048); details: primary human coronary artery smooth muscle cells; actives raise or lower the signal;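 also: MIG protein level measured by ELISA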
[18] = read-out: serum amyloid A (SAA), SAA1 (gene 6288); assay: BSK_CASM3C_SAA: BioMAP Diversity Plus: CASM3C Assay for serum amyloid A (SAA) Biomarker Activity (AID 2283049); details: primary human coronary artery smooth muscle cells; actives raise or lower the signal;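 also: SAA protein level quantified by ELISA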
[19] = BSK_CASM3C_SRB: Viability Assessment in the BioMAP Diversity Plus: CASM3C Assay (AID 2283050); details: primary human coronary artery smooth muscle cells;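 also: cells exposed to compound for 24 h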
[20] = read-out: Transforming growth factor beta 1 (TGFb1), TGFB1 (gene 7040); assay: BSK_BE3C_TGFb1: BioMAP Diversity Plus: BE3C Assay for Transforming growth factor beta 1 (TGFb1) Biomarker Activity (AID 2283036;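 also: TGF-b1 protein level measured by ELISA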); details: primary human bronchial epithelial cells; actives raise or lower the signal
Procedure, shortened: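 In this human primary bronchial epithelial system, an ELISA quantified TGF-b1 one day after dosing. Endpoint changes in either direction were fitted relative to DMSO.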

Compound: CC(O)CCO (stereo not given)
- outcome [1]: inactive
- outcome [2]: inactive
- outcome [3]: inactive
- outcome [4]: inactive
- outcome [5]: inactive
- outcome [6]: inactive
- outcome [7]: inactive
- outcome [8]: inactive
- outcome [9]: inactive
- outcome [10]: inactive
- outcome [11]: inactive
- outcome [12]: inactive
- outcome [13]: inactive
- outcome [14]: inactive
- outcome [15]: inactive
- outcome [16]: inactive
- outcome [17]: inactive
- outcome [18]: inactive
- outcome [19]: inactive

Compound: CN(C)[C@@H]1C(=O)C(C(N)=O)=C(O)[C@@]2(O)C(=O)C3=C(O)c4c(O)cccc4[C@@](C)(O)[C@H]3C[C@@H]12
- outcome [1]: inactive
- outcome [2]: inactive
- outcome [3]: inactive
- outcome [4]: inactive
- outcome [5]: inactive
- outcome [20]: inactive
- outcome [6]: inactive
- outcome [7]: inactive
- outcome [8]: inactive
- outcome [9]: inactive
- outcome [10]: inactive
- outcome [11]: inactive
- outcome [12]: inactive
- outcome [13]: inactive
- outcome [14]: inactive
- outcome [15]: inactive
- outcome [16]: inactive
- outcome [17]: inactive
- outcome [18]: inactive
- outcome [19]: inactive

Compound: CCOc1cccc(C2(N3CCN(c4ccccc4)CC3)CCC(C)CC2)c1 (stereo not given)
- outcome [1]: inactive
- outcome [2]: inactive
- outcome [3]: inactive
- outcome [4]: inactive
- outcome [5]: inactive
- outcome [6]: inactive
- outcome [7]: inactive
- outcome [8]: inactive
- outcome [9]: inactive
- outcome [10]: inactive
- outcome [11]: inactive
- outcome [12]: inactive
- outcome [13]: inactive
- outcome [14]: inactive
- outcome [15]: inactive
- outcome [16]: inactive
- outcome [17]: inactive
- outcome [18]: inactive
- outcome [19]: inactive

Compound: CCCCCCCCCCCCCN1CC(C)OC(C)C1 (stereo not given)
- outcome [1]: inactive
- outcome [2]: inactive
- outcome [3]: inactive
- outcome [4]: inactive
- outcome [5]: inactive
- outcome [20]: inactive
- outcome [6]: inactive
- outcome [7]: inactive
- outcome [8]: inactive
- outcome [9]: inactive
- outcome [10]: inactive
- outcome [11]: inactive
- outcome [12]: inactive
- outcome [13]: inactive
- outcome [14]: inactive
- outcome [15]: inactive
- outcome [16]: inactive
- outcome [17]: inactive
- outcome [18]: inactive
- outcome [19]: inactive

Compound: ClCCOCCCl
- outcome [1]: inactive
- outcome [2]: inactive
- outcome [3]: inactive
- outcome [4]: inactive
- outcome [5]: inactive
- outcome [20]: inactive
- outcome [6]: inactive
- outcome [7]: inactive
- outcome [8]: inactive
- outcome [9]: inactive
- outcome [10]: inactive
- outcome [11]: inactive
- outcome [12]: inactive
- outcome [13]: inactive
- outcome [14]: inactive
- outcome [15]: inactive
- outcome [16]: inactive
- outcome [17]: inactive
- outcome [18]: inactive
- outcome [19]: inactive

Compound: CN(C)c1ccccc1
- outcome [1]: inactive
- outcome [2]: inactive
- outcome [3]: inactive
- outcome [4]: inactive
- outcome [5]: inactive
- outcome [6]: inactive
- outcome [7]: inactive
- outcome [8]: inactive
- outcome [9]: inactive
- outcome [10]: inactive
- outcome [11]: inactive
- outcome [12]: inactive
- outcome [13]: inactive
- outcome [14]: inactive
- outcome [15]: inactive
- outcome [16]: inactive
- outcome [17]: inactive
- outcome [18]: inactive
- outcome [19]: inactive

Compound: Cc1ccc(N=C=O)cc1N=C=O
- outcome [1]: inactive
- outcome [2]: inactive
- outcome [3]: inactive
- AC50 [4]: 20 µM (active)
- outcome [5]: inactive
- outcome [6]: inactive
- outcome [7]: inactive
- outcome [8]: inactive
- outcome [9]: inactive
- outcome [10]: inactive
- outcome [11]: inactive
- AC50 [12]: 28.5 µM (active)
- outcome [13]: inactive
- outcome [14]: inactive
- outcome [15]: inactive
- AC50 [16]: 20 µM (active)
- outcome [17]: inactive
- outcome [18]: inactive
- outcome [19]: inactive

Compound: CCC12COCN1COC2
- outcome [1]: inactive
- outcome [2]: inactive
- outcome [3]: inactive
- outcome [4]: inactive
- outcome [5]: inactive
- outcome [6]: inactive
- outcome [7]: inactive
- outcome [8]: inactive
- outcome [9]: inactive
- outcome [10]: inactive
- outcome [11]: inactive
- outcome [12]: inactive
- outcome [13]: inactive
- outcome [14]: inactive
- outcome [15]: inactive
- AC50 [16]: 4.32 µM (active)
- outcome [17]: inactive
- outcome [18]: inactive
- outcome [19]: inactive
